The record followed here is PubChem BioAssay (Tox21).

Records with an inconclusive call do not appear. A structure can be active in one record and inactive in another. Calls of active or inactive are those of the source. Unless noted, the call rests on the fitted dose curve.

A short description of test [1]: Nuclear factor erythroid 2-related factor 2/antioxidant responsive element (Nrf2/ARE) small molecule agonists: qHTS cell viability counter screen in human keratinocytes (AID 1919968; active means well fitted curve in the direction sought with a large enough effect in the repeat runs; an effect the other way counts as inactive or inconclusive; further: nearly all actives have a fitted effect of over 55% in size; further: potency means the concentration at half of the fitted maximal effect). A digest of the protocol:
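HaCaT ARE reporter line, 1,500 cells/well; 5 h settle, 37 C/5% CO2; cpd in DMSO pinned; 23 h exposure; CellTiter-Fluor, 1 h; fluorescence.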
A general note: In qHTS, concentration-response curves come from the screen itself.

Test [2] in a line: Nuclear factor erythroid 2-related factor 2/antioxidant responsive element (Nrf2/ARE) small molecule agonists: luciferase reporter gene qHTS assay in human keratinocytes (AID 1919969). Further: nearly all actives have a fitted effect of over 35% in size.
Test [3] has as its target Gonadotropin-releasing hormone receptor (Homo sapiens) (UniProt P30968). Description: Human gonadotropin-releasing hormone receptor (GnRHR) small molecule agonists, calcium flux assay in GnRHR-HEK293 cells (AID 1920063). Further: nearly all actives have a fitted effect of over 35% in size. Put shortly: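 GnRHR-HEK293, 1500 cells/well, 18 h 37 C/5% CO2; Ca dye 1 h 37 C; cpd pinned (DMSO), agonist mode; kinetic FL 480/540, 3 min, 1 s reads; 15 conc, n=3.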

Test [4] concerns the target KiSS-1 receptor (Homo sapiens) (UniProt Q969F8). The test can be described thus: Human kisspeptin (KISS1R) small molecule agonists, calcium flux assay in KISS1R-HEK293 cells (AID 1920064; active means well fitted curve in the direction sought with a large enough effect in the repeat runs; an effect the other way counts as inactive or inconclusive). Put shortly:
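Stable human KISS1R HEK293 line; 18 h plating, 37 C/5% CO2; calcium dye 1 h 37 C; compound pin transfer; kinetic fluorescence Ex/Em 480/540, 3 min.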
A general note: Calcium flux is commonly read through the fluorescence of an indicator in the cells.

Test [5] in a line: G protein-coupled receptor (GPCR) small molecule agonists, calcium flux assay: HEK293 wild type cell line counter screen (AID 1920065). Put shortly: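 Kinetic fluorescence at Ex/Em 480/540, recorded every second over 3 min, served as the read-out after compound addition. Each compound was tested at 15 concentrations in triplicate on cells pre-loaded with calcium dye for 1 h.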

A short description of test [6]: p53 small molecule agonists, cell-based qHTS assay with human liver microsomes (AID 1963577). Put shortly:
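p53RE-bla cells, 4,000/well, compound added after 5 h, with human liver microsomes 0.5 mg/mL and NADPH 0.5 mg/mL final; 16 h at 37 C, then LiveBLAzer 2 h RT, fluorescence.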

A short description of test [7]: p53 small molecule agonists, cell-based qHTS assay with rat liver microsomes (AID 1963578). A digest of the protocol:
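p53RE-bla cells, 4,000/well, pre-incubated 5 h, then given compounds plus rat liver microsomes (0.5 mg/mL final) and NADPH (0.5 mg/mL final). Incubation 16 h at 37 C; beta-lactamase reporter read by LiveBLAzer fluorescence after 2 h at room temperature.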

Test [8] can be described thus: p53 small molecule agonists, cell-based qHTS assay with human liver microsomes: qHTS cell viability counter screen (AID 1963579). Further: nearly all actives have a fitted effect of over 45% in size. Put shortly: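 p53RE-bla cells, 4,000/well, dosed 5 hours after plating, with human liver microsomes (0.5 mg/mL final) plus NADPH (0.5 mg/mL final), 16 hours at 37 C. Viability read as CellTiter-Glo luminescence after 30 min at room temperature.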

Test [9] is described as follows: p53 small molecule agonists, cell-based qHTS assay with rat liver microsomes: qHTS cell viability counter screen (AID 1963580). Further: nearly all actives have a fitted effect of over 45% in size. Put shortly:
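Intracellular ATP, by CellTiter-Glo luminescence, defines viability. HCT-116 p53RE-bla cells, 4,000 per well, were compound-treated in the presence of rat liver microsomes and NADPH for 16 h at 37 C.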

A short description of test [10]: p53 small molecule agonists, cell-based qHTS assay: qHTS cell viability counter screen (AID 1963581). Further: nearly all actives have a fitted effect of over 45% in size. A digest of the protocol: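 HCT-116 p53RE-bla cells, 4,000/well, plated 5 h before compound pin transfer; 16 h at 37 C; bla substrate 2 h RT; then CellTiter-Glo, 30 min RT, luminescence.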
The target in test [11] is 5-hydroxytryptamine receptor 2A (Homo sapiens) (UniProt P28223). The test can be described thus: 5-hydroxytryptamine receptor 2A (HTR2A) small molecule agonists, cell-based qHTS assay (AID 1963587). Further: nearly all actives have a fitted effect of over 30% in size. A digest of the protocol: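 Kinetic calcium-flux fluorescence (2 min, 1 sec intervals) after compound addition in agonist mode. HTR2A-CHO cells were cultured 18 h, then dye-loaded 1 h at 37 C.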
Sequence of 5-hydroxytryptamine receptor 2A (Homo sapiens) (P28223 whole entry, looked up): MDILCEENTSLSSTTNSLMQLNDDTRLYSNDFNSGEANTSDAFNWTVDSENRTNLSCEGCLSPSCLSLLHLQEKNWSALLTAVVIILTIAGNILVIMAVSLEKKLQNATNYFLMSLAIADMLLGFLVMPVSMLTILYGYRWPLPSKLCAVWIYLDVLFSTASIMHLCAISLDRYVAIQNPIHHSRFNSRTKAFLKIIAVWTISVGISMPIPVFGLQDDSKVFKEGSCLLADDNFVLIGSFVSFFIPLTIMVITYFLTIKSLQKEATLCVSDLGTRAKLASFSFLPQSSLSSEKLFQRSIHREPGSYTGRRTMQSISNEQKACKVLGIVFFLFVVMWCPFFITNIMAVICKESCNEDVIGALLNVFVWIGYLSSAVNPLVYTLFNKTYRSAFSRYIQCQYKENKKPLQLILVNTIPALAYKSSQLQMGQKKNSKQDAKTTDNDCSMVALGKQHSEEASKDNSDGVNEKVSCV

The target of test [12] is Muscarinic acetylcholine receptor M1 (Homo sapiens) (UniProt P11229). The test can be described thus: Cholinergic receptor muscarinic 1 (CHRM1) small molecule antagonists, cell-based qHTS assay (AID 1963588). Further: nearly all actives have a fitted effect of over 40% in size. Further: potency means the concentration at half of the fitted maximal effect. Put shortly:
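CHRM1-CHO calcium-flux assay, antagonist mode. Cells were seeded 18 h, dye-loaded 1 h at 37 C and given compound for 5 min at RT, then acetylcholine was added at 50nM. FDSS fluorescence was read 3 min; 15 concentrations, three runs.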

Test [13] has the same target. Description: Cholinergic receptor muscarinic 1 (CHRM1) small molecule agonists, cell-based qHTS assay (AID 1963589). Further: nearly all actives have a fitted effect of over 35% in size. Put shortly:
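Human M1 in stable CHO line; 18 h plating, 1 h dye load 37 C; cpd added (agonist mode); Ca2+ fluorescence kinetic read, 1 s intervals; 15 conc, 3 runs.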

Test [14] can be described thus: cAMP Responsive Elements (CRE) small molecule agonists, cell-based qHTS assay (AID 1963590). Put shortly:
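HEK 293T CRE-bla, 2,000 cells/well, 18 h preincubation 37 C/5% CO2; cpds (DMSO) pinned, 3 h; LiveBLAzer B/G FRET substrate, 2 h RT.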

Test [15] in a line: cAMP Responsive Elements (CRE) small molecule antagonists, cell-based qHTS assay (AID 1963591; active means well fitted inhibition curve with a large enough effect in the signal ratio in the repeat runs, not every such curve was filed as active; the % refers to the signal ratio). Put shortly:
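Beta-lactamase reporter read by FRET substrate (LiveBLAzer B/G) after 2 h at room temperature. CRE-bla HEK293T cells had received compound plus 0.25 uM (final) NKH477 for 3 h at 37 °C.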

Test [16] concerns the target Beta-2 adrenergic receptor (Homo sapiens) (UniProt P07550). The test can be described thus: Adrenergic beta2 receptor (ADRB2) small molecule antagonists, cell-based qHTS assay (AID 1963592). Further: nearly all actives have a fitted effect of over 50% in size. Further: potency means the concentration at half of the fitted maximal effect. On activity change, negative = inhibition: series mostly up to about 92 µM. Put shortly: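 Cells (CHO, stable ADRB2 overexpression) incubated 18-20hr at 37C; compounds added from DMSO; agonist mix (1nM isoproterenol, 100uM IBMX, 25uM Ro-20-1724) added; 0.5hr RT; d2-cAMP and anti-cAMP-cryptate added; 1hr RT; 665/615 nm read.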

Test [17] deals with D(2) dopamine receptor (Homo sapiens) (UniProt P14416). The test can be described thus: Dopamine D2 receptor (DRD2) small molecule agonists, cell-based qHTS assay (AID 1963594). Further: nearly all actives have a fitted effect of over 35% in size. Put shortly: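 cAMP accumulation in DRD2-HEK293 cells measured by HTRF after 1 h detection; compounds added 10 min before NKH477 (200nM […]) forskolin-analogue stimulation, 30 min at room temperature, with Ro20-1724 present at 0.1 mM final.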
Sequence of D(2) dopamine receptor (Homo sapiens) (P14416 whole entry, looked up): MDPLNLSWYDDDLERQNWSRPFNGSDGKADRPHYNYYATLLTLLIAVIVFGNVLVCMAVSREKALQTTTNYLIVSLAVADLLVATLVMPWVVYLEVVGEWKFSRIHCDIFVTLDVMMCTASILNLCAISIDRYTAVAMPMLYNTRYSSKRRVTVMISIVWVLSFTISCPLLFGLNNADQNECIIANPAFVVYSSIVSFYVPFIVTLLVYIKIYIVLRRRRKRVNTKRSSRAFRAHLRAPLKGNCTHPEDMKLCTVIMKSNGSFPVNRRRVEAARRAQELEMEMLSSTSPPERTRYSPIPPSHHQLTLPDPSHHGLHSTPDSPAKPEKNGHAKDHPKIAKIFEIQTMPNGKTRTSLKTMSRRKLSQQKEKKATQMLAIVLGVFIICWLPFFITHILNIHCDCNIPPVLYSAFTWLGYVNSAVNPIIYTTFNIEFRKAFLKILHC

For test [18] the target is unchanged. Description: Dopamine D2 receptor (DRD2) small molecule antagonists, cell-based qHTS assay (AID 1963595; active means well fitted inhibition curve with a large enough effect in the signal ratio in the repeat runs, with a control signal flat; the % refers to the signal ratio; further: potency means the concentration at half of the fitted maximal effect). A digest of the protocol: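 Cells were plated and grown for 24 h at 37 °C. Ro20-1724 (0.1 mM final) went in first, then compound for 10 min. NKH477 (200 nM) with quinpirole (12 nM) followed for 30 min at RT, then HTRF detection reagents for 1 h.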
The nature of test [19]: p53 small molecule agonists, cell-based qHTS assay (AID 1963582; active means well fitted activation curve with a large enough effect in the signal ratio in the repeat runs, not every such curve was filed as active; the % refers to the signal ratio). Put shortly: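 Reporter line: p53RE-bla. Pre-incubation 5 h, 37 C, 5% CO2; compound (DMSO, pin tool) 16 h, 37 C; B/G FRET substrate 2 h RT; fluorescence intensity read.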
Test [20] has as its target Beta-2 adrenergic receptor (Homo sapiens) (UniProt P07550). Description: Adrenergic beta2 receptor (ADRB2) small molecule agonists, cell-based qHTS assay (AID 1963593).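 Further: CHO cells stably overexpressing human ADRB2.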 Put shortly:
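CHO cells stably over-expressing ADRB2 were plated overnight at 37C, then dosed with compounds plus a stimulation mix containing 100uM IBMX and 25uM Ro-20-1724 for 0.5hr at room temperature. cAMP was measured by HTRF competition, 1hr.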
On the % scale 0 is the no-effect control and ±100 the full control effect.

Sequence of KiSS-1 receptor (Homo sapiens) (Q969F8 whole entry, looked up): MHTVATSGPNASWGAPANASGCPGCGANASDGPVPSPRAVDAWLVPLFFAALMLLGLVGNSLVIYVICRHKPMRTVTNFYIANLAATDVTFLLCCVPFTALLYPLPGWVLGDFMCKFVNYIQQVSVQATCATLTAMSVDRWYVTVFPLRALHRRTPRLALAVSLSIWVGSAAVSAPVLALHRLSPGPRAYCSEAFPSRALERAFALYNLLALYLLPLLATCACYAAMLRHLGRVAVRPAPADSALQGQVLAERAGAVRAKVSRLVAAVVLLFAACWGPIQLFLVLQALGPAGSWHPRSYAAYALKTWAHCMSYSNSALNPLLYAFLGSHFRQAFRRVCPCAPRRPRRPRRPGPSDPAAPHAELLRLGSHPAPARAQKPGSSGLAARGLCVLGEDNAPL
Sequence of Gonadotropin-releasing hormone receptor (Homo sapiens) (P30968 whole entry, looked up): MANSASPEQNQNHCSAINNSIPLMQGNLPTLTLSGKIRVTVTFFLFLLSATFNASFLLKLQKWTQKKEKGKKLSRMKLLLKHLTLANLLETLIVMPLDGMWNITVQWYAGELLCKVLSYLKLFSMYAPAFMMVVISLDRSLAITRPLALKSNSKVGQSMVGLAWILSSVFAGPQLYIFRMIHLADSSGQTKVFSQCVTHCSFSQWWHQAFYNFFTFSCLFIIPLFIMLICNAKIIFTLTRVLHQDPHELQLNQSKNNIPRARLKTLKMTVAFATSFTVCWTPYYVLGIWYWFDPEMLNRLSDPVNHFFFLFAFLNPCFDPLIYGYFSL
Sequence of Beta-2 adrenergic receptor (Homo sapiens) (P07550 whole entry, looked up): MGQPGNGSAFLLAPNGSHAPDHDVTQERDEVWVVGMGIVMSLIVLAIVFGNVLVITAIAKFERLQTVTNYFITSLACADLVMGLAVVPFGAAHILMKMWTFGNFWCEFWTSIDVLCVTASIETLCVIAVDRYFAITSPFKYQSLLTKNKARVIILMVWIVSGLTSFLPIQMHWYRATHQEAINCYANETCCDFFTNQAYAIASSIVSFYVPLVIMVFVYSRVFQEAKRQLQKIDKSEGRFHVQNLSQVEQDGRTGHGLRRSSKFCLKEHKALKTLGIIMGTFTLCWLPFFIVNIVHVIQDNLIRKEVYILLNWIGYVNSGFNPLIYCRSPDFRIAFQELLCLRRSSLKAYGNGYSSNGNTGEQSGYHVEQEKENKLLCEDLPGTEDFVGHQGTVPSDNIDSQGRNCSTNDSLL
Sequence of Muscarinic acetylcholine receptor M1 (Homo sapiens) (P11229 whole entry, looked up): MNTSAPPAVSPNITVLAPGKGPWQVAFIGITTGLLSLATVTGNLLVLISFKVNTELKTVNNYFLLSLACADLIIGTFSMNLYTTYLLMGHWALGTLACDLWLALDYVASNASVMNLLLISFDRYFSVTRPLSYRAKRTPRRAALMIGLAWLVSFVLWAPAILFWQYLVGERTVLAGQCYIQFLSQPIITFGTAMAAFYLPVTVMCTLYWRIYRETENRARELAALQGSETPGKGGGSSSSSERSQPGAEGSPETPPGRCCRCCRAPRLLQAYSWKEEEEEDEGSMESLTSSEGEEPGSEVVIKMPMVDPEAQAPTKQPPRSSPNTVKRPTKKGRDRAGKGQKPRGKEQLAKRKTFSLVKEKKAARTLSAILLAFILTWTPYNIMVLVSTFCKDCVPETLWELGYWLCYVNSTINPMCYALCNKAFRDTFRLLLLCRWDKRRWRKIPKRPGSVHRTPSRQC

In the case of `CCCCCCCCCCCCCCCCI`, the activity change, negative = cytotoxicity in [1] is 1.33% [at 19 µM] (inactive); in test [8] it was 1.61% [at 13.5 µM] (inactive); in test [9], -2.18% [at 13.5 µM] (inactive); in test [10], -8.29% [at 13.5 µM] (inactive). The activity, positive = activation in [2] is -9.58% [at 19 µM] (inactive). The activity change in [3] was 0.684% [at 11.8 µM, stronger effect = higher value] (inactive). The activation is 7.41% [at 15.8 µM] (inactive) in test [4]; 2.83% [at 11.8 µM] (inactive) in test [5]; -0.459% [at 13.5 µM] (inactive) in test [6]; -1.95% [at 13.6 µM] (inactive) in test [7]; -2.69% [at 15.9 µM] (inactive) in test [11]; 1.29% [at 15.8 µM] (inactive) in test [13]. The activation in [14] was -1.28% [at 19 µM] (inactive); in test [17], 2.88% [at 19 µM] (inactive). Moreover, the activity, negative = inhibition in [12] is -11% [at 12.6 µM] (inactive). Besides, the values for the activity change, negative = inhibition in test [15], in [16] and in test [18] were -14.2% [at 18.9 µM] (inactive), 0.138% [at 19 µM] (inactive) and -1.21% [at 18.9 µM] (inactive), respectively.

With `OCC1(CO)COCOC1`, the Potency result in test [1], in test [2], in test [3], in test [4], in [5] and in test [6] was “inactive” in each case. Moreover, the Potency result in [7], in test [8], in test [9], in test [19], in test [11] and in test [12] was “inactive” in each case. Also, the Potency result in test [13], in [14], in test [15], in test [16], in [20] and in [17] was “inactive” throughout. For the same molecule, the Potency entry in test [18] is “inactive”.

In the case of `O=C(O)CCCCCCCCCCCC(=O)O`, the Potency in [1] is 30.1 µM (active) and inactive. Also, the Potency result in [2], in test [3], in test [4], in test [5], in [6] and in [7] was “inactive” each time. Also, the Potency result in [8], in test [9], in [10], in test [11], in [13] and in test [16] was “inactive” in each case. For the same molecule, the Potency result in [20], in test [17] and in test [18] was “inactive” each time.

Regarding `O=C(O)c1ccccc1-n1cc(C(=O)O)c(=O)c2cc(Nc3c(F)cc(F)cc3Cl)c(Cl)cc21`, the Potency result in test [1], in test [2], in test [3], in [4], in [5] and in test [6] was “inactive” in each case. Also, the Potency result in test [7], in test [8], in [9], in [19], in test [11] and in [12] was “inactive” in each case. The Potency result in [13], in test [14], in [15], in test [16] and in test [20] was “inactive” throughout.

Take `C=CCOc1cc(Cl)ccc1C(=O)NCCN(CC)CC`: the Potency entry in [1], in test [2], in test [3], in test [4], in test [5] and in [6] was “inactive” in each case. Further, the Potency result in [7], in [8], in test [9], in test [10], in test [11] and in test [13] was “inactive” each time. The Potency entry in [14], in [15], in test [16] and in test [17] was “inactive” in each case. In addition, in test [12], the Potency was 4.6 µM (active).

In the case of `CCCCCCCCCCCC(=O)OCC(C)OC(=O)CCCCC(=O)O` (stereo not drawn), the Potency result in test [1], in test [2], in test [3], in test [4], in test [5] and in [6] was “inactive” throughout. Moreover, the Potency entry in test [7], in [8], in test [9], in test [19], in [11] and in test [12] was “inactive” in each case. Besides, the Potency entry in test [14], in test [15], in test [16], in test [17] and in test [18] was “inactive” throughout.

For `c1cnc2cc3c(cc2n1)C1CNCC3C1`, the Potency entry in [1], in test [2], in [3], in test [4], in test [5] and in test [6] was “inactive” throughout. The Potency result in test [7], in test [8], in test [9], in test [19], in test [11] and in test [12] was “inactive” in each case. The Potency entry in [13], in [14], in test [15], in [16], in test [17] and in test [18] was “inactive” each time.

Take `Clc1nc(Cl)c(Cl)c(Cl)c1Cl`: the Potency result in [1], in test [2], in test [3], in test [4], in test [5] and in test [6] was “inactive” in each case. Further, the Potency entry in test [7], in test [8], in test [9], in [11], in test [12] and in test [14] was “inactive” throughout. The Potency entry in [15], in test [16], in test [20], in test [17] and in test [18] was “inactive” in each case.

`CN(C)CCC=C1c2ccccc2CCc2ccccc21`: the Potency result in test [1], in test [2], in [3], in test [4], in test [5] and in test [6] was “inactive” throughout. Also, the Potency result in test [7], in [8], in test [9], in test [14], in [15] and in [17] was “inactive” each time. Moreover, the figures for the Potency in test [16] and in [18] were 24.3 µM (active) and 27.3 µM (active), respectively.
